Data reported in PubChem BioAssay (NCATS).
Inconclusive results are not listed. Where a call stands in place of a potency, no number is given. Activity calls are given as the source filed them. Calls come from the whole dose curve; as a rule, active = well fitted inhibition curve with a large enough effect; inconclusive = small, poorly fitted or top-dose-only effect; inactive = no such curve, though single readings can be large or run the other way.

assay: Primary qHTS for small molecule stabilizers of the endoplasmic reticulum resident proteome: Secreted ER Calcium Modulated Protein (SERCaMP) assay (AID 1508630); conditions: SH-SY5Y GLuc-SERCaMP (Gaussia luciferase released on ER calcium loss) secretion, thapsigargin, luminescence; series mostly up to 38.4 µM
In short: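 The SH-SY5Y reporter protocol was run at 3 concentrations up to 38.3 uM (primary) or 11 concentrations (follow-up): 16 h compound, 100 nM thapsigargin for 4 h, then extracellular luciferase luminescence.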

Row | SMILES | Potency
1 | CC[C@H]1C=CC=CC[C@@H](C)[C@H](O)[C@@](C)(O)C(=O)[C@@H](C)[C@H](O)[C@@H](C)C(=O)[C@@H](C)[C@H](O)[C@@H](C)C=CC(=O)O[C@@H]2[C@@H](C)[C@H](CC1)O[C@]1(CC[C@H](C)[C@H](C[C@@H](C)O)O1)[C@H]2C | inactive
2 | CC(C)[C@]12O[C@@H]1[C@@H]1O[C@]13[C@]1(O[C@H]1C[C@@H]1C4=C(CC[C@@]13C)C(=O)OC4)[C@H]2O | inactive
3 | CC(=Cc1csc(C)n1)[C@@H]1C[C@H]2O[C@]2(C)CCC[C@H](C)[C@@H](O)[C@@H](C)C(=O)C(C)(C)[C@@H](O)CC(=O)O1 | inactive
4 | CC[C@@H]1[C@@H](C)O[C@@](O)([C@@H](C)[C@H](O)[C@H](C)[C@H]2OC(=O)C=CC=C[C@@H](C)[C@@H]([C@@H](C)[C@@H](O)[C@H](C)[C@@]3(O)C[C@H](O[C@H]4C[C@H](O)[C@H](O)[C@H](C)O4)[C@H](CC)[C@@H](C)O3)OC(=O)C=CC=C[C@@H]2C)C[C@H]1O[C@H]1C[C@H](O)[C@H](O)[C@H](C)O1 | inactive
5 | COc1ccc2c(c1)CN(C)CC2c1ccc(Cl)c(Cl)c1 (stereo not drawn) | inactive
6 | C[C@]12CC[C@H](O)CC1=CC[C@H]1[C@H]3CCC(=O)[C@@]3(C)CC[C@@H]12 | inactive
7 | CC=C(C)C(=O)O[C@H]1C(C)=C2[C@@H]3OC(=O)[C@@](C)(O)[C@@]3(O)[C@@H](OC(=O)CCC)C[C@](C)(OC(C)=O)[C@@H]2[C@@H]1OC(=O)CCCCCCC | inactive
8 | C#C[C@]1(O)C=C[C@@H]2[C@@H]3CCC4=CC(=O)CC[C@@H]4[C@H]3CC[C@@]21CC | inactive
